Percent Effect data for 52 molecules are collected here from ChEMBL document CHEMBL3988442, “University of Dundee, Small-Polar-MMV Screening Library” (2021).

In test [1] the target is T1, Aspartate--tRNA(Asp/Asn) ligase (Mycobacterium tuberculosis (strain ATCC 25618 / H37Rv)) (UniProt P9WFW3). Also: in the data most compounds retested in dose-response had high values.
T1 sequence (whole entry): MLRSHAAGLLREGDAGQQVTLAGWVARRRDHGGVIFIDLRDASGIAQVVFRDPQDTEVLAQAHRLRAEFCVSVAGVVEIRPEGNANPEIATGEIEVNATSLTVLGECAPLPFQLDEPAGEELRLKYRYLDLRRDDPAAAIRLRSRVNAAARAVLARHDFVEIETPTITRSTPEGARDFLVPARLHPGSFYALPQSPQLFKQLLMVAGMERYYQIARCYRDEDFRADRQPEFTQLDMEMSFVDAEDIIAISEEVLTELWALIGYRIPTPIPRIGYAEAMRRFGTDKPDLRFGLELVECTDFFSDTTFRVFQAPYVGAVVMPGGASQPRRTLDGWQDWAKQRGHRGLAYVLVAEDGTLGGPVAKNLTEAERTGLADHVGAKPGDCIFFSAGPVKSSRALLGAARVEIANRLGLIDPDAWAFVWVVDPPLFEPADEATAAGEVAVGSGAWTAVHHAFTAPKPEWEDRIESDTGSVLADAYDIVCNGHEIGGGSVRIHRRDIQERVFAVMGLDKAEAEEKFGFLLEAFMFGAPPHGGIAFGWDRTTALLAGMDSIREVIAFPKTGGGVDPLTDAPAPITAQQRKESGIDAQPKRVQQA
The test can be described thus: Assay for Asp RNA synthetase-1 from Mycobacterium tuberculosis. Format: functional. Set-up: scale not given: direction of the effect not stated beside the values. Conditions: 30 µM.

The target of test [2] is Shiga toxin 2 (Escherichia coli O157:H7) (UniProt P09385+P09386). The test can be described thus: E. coli 0.157:H7 Shiga Toxin SOP - stx2 screening assay. Format: functional. Set-up: scale not given: direction of the effect not stated beside the values. Particulars: 30 µM.

The structures appear in SMILES notation.

Turning to `Cc1nc(C2CCCN(C(=O)CCCn3ccnc3C)C2)no1` (centres undefined), the Percent Effect in test [1] was -1%; in test [2], 14.1%.
In the case of `CCOc1ccccc1OC1CCN(C(=O)c2ccc(=O)[nH]n2)CC1`, the Percent Effect was -5.79% in test [1] and 32.3% in test [2].
Consider `Cn1cc(NC(=O)N2CCC(c3ccccc3)CC2)ccc1=O`, for which the results for the Percent Effect in test [1] and in test [2] were 55% and 21.8%, respectively.
For `CCn1c(N)nc2cc(C(=O)NCCc3sccc3C)cnc21`, in that order: 2.47% and -89%.
As to `CC(Cn1ccnc1)NC(=O)N1CCN(Cc2cccnc2)CC1` (centres undefined), the Percent Effect was determined as 0.189% in test [1] and 6.15% in test [2].
As for `Cc1cc(S(=O)(=O)N2CCc3ccc(F)cc32)cc(C(=O)O)c1C`, the Percent Effect is 2.1% in test [1] and -5.86% in test [2].
With `COc1ccccc1OCC(=O)NS(=O)(=O)c1ccccc1Br`, the Percent Effect in test [1] is 5.46%; in test [2], -14.2%.
Consider `CC(C)c1n[nH]c(C2CN(Cc3nnc(C4CC4)o3)CCO2)n1` (centres undefined), for which the Percent Effect in test [1] is -2.26%; in test [2] it was 0.109%.
Take `c1cnnc(N2CCCC2CNc2nc3ccccc3o2)c1` (centres undefined): the values for the Percent Effect in test [1] and in test [2] were -3.6% and -10.1%, respectively.
The like results for `CCN(Cc1nc2c(cnn2C)c(=O)[nH]1)Cc1cccs1` were, in that order, -1.27% and 5.32%.
As to `CC(C)Oc1cc(N2C[C@@H](C)O[C@@H](C)C2)nc(N)n1`, the Percent Effect in test [1] is -0.457%; in test [2], 0.94%.
The like results for `COc1cccc(N2CCN(C(=O)[C@H](O)C3CCCCC3)CC2=O)c1` were, in that order, -3.25% and -7.11%.
Turning to `Cc1ncsc1CN1C[C@@H]2COC[C@]2(COc2ccc(C#N)cn2)C1`, the results for the Percent Effect in test [1] and in test [2] were -0.365% and -16.3%, respectively.
For `OC(CN1CCN(Cc2ccc(F)cc2)CC1)C1CC1` (centres undefined), in that order: -7.53% and -3.92%.
Take `Cc1cnc(CN(Cc2ccccc2)CC(O)c2cccs2)cn1` (centres undefined): the Percent Effect in test [1] was -1.43%; in test [2], -15.5%.
On to `CC(C)c1noc(CCCC(=O)NC2CCS(=O)(=O)C2)n1` (centres undefined), for which the Percent Effect in test [1] was 0.955%; in test [2], -17.4%.
Regarding `Cn1cc(CCC(=O)N2C[C@H]3CC[C@@H]2CN(Cc2ccccc2)C3)cn1`, the figures for the Percent Effect in test [1] and in test [2] were 2.92% and -3.02%, respectively.
The like results for `Cc1nc(C)n(CC2CCCN(CC(=O)Nc3nncs3)C2)n1` (centres undefined) were, in that order, -4.19% and 25.6%.
For the molecule `CC(C)CCN(C)C(=O)c1nc(S(C)(=O)=O)n2ccccc12`, the Percent Effect is -3.39% in test [1] and 26.2% in test [2].
With `CCN1CCN(c2ccc(CNC(=O)c3c(C)noc3C)cn2)CC1`, the values for the Percent Effect in test [1] and in test [2] were -3.84% and -40.9%, respectively.
The like results for `Cc1ccc(N2CCCC(NCc3ccc(C)o3)C2)nn1` (centres undefined) were, in that order, -0.626% and -32.5%.
For `CN(C(=O)CN1CCOC(Cn2cccn2)C1)c1nccs1` (centres undefined), in that order: 5.6% and -22.6%.
Take `CN(C)S(=O)(=O)N1CCC2(CCCN(Cc3ccc(F)cc3)C2=O)C1` (centres undefined): the Percent Effect in test [1] is -2.05%; in test [2] it was -20.5%.
The like results for `COc1c(CNCc2cccc(Cn3ccnc3)c2)c(C)nn1C` were, in that order, 7.35% and 14.4%.
The like results for `O=C(c1ccc[nH]1)N1C[C@H]2CC[C@@H]1CN(c1ncccn1)C2` were, in that order, -4.31% and -5.71%.
The like results for `CC(C)(C)NC(=O)C1CSCN1S(=O)(=O)c1cccc(F)c1` (centres undefined) were, in that order, 10.2% and -19.4%.
Take `Cc1cc(C2CCCN2C(=O)c2cc3c(s2)CCC3)on1` (centres undefined): the Percent Effect was -0.678% in test [1] and 5.77% in test [2].
Consider `Cn1cc(CN2CC3(CCN(C(=O)c4ccoc4)C3)C2)cn1`, for which the Percent Effect in test [1] is -2.07%; in test [2], -8.68%.
The like results for `CCO[C@@H]1CO[C@@]2(CCCN(C(=O)COc3ccccc3OC)C2)C1` were, in that order, 1.03% and -25.3%.
For `O=C(N1CCCC1)N1CCN(CC2CC2)c2ncccc2C1`, in that order: 3.25% and -4.59%.
Consider `Cc1ccccc1C1(CNc2nnc(C)c(C)c2C#N)CCOCC1`, for which the Percent Effect in test [1] worked out at 2.96%; in test [2], 18.2%.
With `CC(=O)Nc1nc(C(=O)Nc2ccc(N3CCCCC3)nc2)cs1`, the Percent Effect in test [1] is 1.12%; in test [2] it was -46.3%.
For `CCN1CCC(NC(=O)CN2CCCC2Cn2cncn2)CC1` (centres undefined), the results for the Percent Effect in test [1] and in test [2] were -1.82% and -12.3%, respectively.
In the case of `CCn1cc(NC(=O)NCC(O)CN2CCc3ccccc3C2)cn1` (centres undefined), the Percent Effect was 6.51% in test [1] and -38.6% in test [2].
With `CCN(CC)c1ccc(C(=O)NCc2cccnc2-n2cncn2)cn1`, the Percent Effect in test [1] is 6%; in test [2] it was -12.3%.
As to `NC(=O)NCC(=O)N1C[C@H]2CC[C@@H]1CN(C1Cc3ccccc3C1)C2`, the Percent Effect in test [1] was 6.33%; in test [2], -7%.
For `c1cncc(-c2ccc3c(c2)C2(CC3)CCN(c3nncs3)CC2)c1`, the Percent Effect is 1.44% in test [1] and -7.47% in test [2].
Turning to `COCC1CC2(CCN(C(=O)c3cccn3C)CC2)CN1C(C)C` (centres undefined), the Percent Effect in test [1] was -3.53%; in test [2], -6.37%.
For `CCN(CC)C1CCN(C(=O)NCc2c(C)noc2C)CC1`, in that order: 0.182% and -1.12%.
For `CC(=O)N1CCC(c2cc(C(F)(F)F)n3ccnc3n2)CC1`, in that order: 6.9% and -9.96%.
For the molecule `CC1CCCN(Cc2csc(-c3ncccn3)n2)CC1` (centres undefined), the figures for the Percent Effect in test [1] and in test [2] were -2.94% and -26.7%, respectively.
As to `O=C(NCC(=O)N1CCc2ccccc2C1)c1ccoc1`, the figures for the Percent Effect in test [1] and in test [2] were 1.62% and -10.2%, respectively.
For `O=S(=O)(CCN1CCOC(Cn2cncn2)C1)c1ccccc1` (centres undefined), in that order: -2.75% and -7.21%.
`Cn1ccc(CN2CCC(c3ccccc3)CC2)cc1=O`: the Percent Effect was 4.58% in test [1] and -3.12% in test [2].
For `CNS(=O)(=O)c1ccc(C(=O)NCCc2ccccn2)cc1`, in that order: 9.16% and 14.4%.
Take `c1cncc(C2COC3(CCN(CC4CC4)CC3)C2)c1` (centres undefined): the Percent Effect in test [1] was -0.915%; in test [2] it was -13.1%.
For `CNS(=O)(=O)c1ccc(C(=O)NC2CCc3nc(C)cn3C2)o1` (centres undefined), in that order: -6.5% and 17.4%.
In the case of `CCc1nc(CN2CCOC(Cn3nc(C)nc3C)C2)no1` (centres undefined), the Percent Effect was 3.17% in test [1] and 28.4% in test [2].
As to `Cn1ccc(C(=O)N2CCC(Cc3cnc4[nH]ccc4c3)CC2)n1`, the Percent Effect in test [1] was found to be 0.283%; in test [2] it was 19.7%.
On to `CCn1cc2c(n1)CN(C(=O)c1ccncc1)CC2COCC1CC1` (centres undefined), for which the results for the Percent Effect in test [1] and in test [2] were 3.06% and -17.4%, respectively.
For the molecule `Cc1cnn(CC2CN(CC(=O)NCCc3cccs3)CCO2)c1` (centres undefined), the figures for the Percent Effect in test [1] and in test [2] were -11.2% and 6.55%, respectively.
Consider `Cc1ccsc1CNc1cc(N2CCCC2CO)ncn1` (centres undefined), for which the results for the Percent Effect in test [1] and in test [2] were 3.04% and -22.2%, respectively.
